In PubChem BioAssay AID624320 (Broad Institute, 2012):
Active and inactive are the calls of the source.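 Rule for the calls: active = compounds lowering absorbance whose fitted half-effect dose is at most twice the highest valid tested dose; inconclusive = flat fit between 30 and 70% inhibition, or poor fit; inactive = the rest, including opposite-direction activity.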

Target: Protein disulfide-isomerase A6 (Homo sapiens) (UniProt Q15084)
Assay: inhibitors of ERp5 insulin reduction – biochemical, insulin aggregation absorbance, dry powder samples, selectivity assay for PDI inhibitor antithrombotic project, dose response (AID 624320)

Protein disulfide-isomerase A6 (Homo sapiens), sequence (Q15084 whole entry, looked up): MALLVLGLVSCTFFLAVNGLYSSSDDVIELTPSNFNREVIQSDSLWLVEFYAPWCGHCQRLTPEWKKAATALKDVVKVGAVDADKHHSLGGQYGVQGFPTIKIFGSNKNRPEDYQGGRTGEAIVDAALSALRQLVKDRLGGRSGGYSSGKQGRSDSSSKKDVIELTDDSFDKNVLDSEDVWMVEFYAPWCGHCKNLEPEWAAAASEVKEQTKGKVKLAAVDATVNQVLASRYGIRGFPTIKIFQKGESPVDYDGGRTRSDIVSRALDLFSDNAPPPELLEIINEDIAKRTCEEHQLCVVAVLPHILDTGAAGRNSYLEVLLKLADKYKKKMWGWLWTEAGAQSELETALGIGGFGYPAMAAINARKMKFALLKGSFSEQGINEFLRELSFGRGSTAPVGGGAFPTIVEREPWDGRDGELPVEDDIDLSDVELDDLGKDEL

C[C@H]1CN([C@@H](C)CO)C(=O)c2cccc(NS(C)(=O)=O)c2O[C@H]1CN(C)Cc1ccc(Oc2ccccc2)cc1
outcome: inactive
